About 2,000 (36%) of roughly 5,500 compounds were called active. Another 18% or so got no clear call; they are omitted. Cut-off read from the data, not from the text of the source: active = normalized growth mostly below about 0.91 (no sharp cut-off); inconclusive = no clear call, values can overlap the other calls; inactive = mostly above about 0.92. This is one part of the list.
Experiment: chemical genetic growth profiling, strain panel (AID 1159580);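 note: tested at 20 µM; growth read once vehicle control cultures reached saturation at 30 °C; 1 = growth at the plate median or of vehicle wells; lower values mean less growth of the strain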
Conditions: S. cerevisiae deletion strains, growth OD
[1] = locus YGR078C, strain PAC10, hits give low values
[2] = locus YHR030C, strain SLT2, hits give low values
[3] = locus YMR263W, strain SAP30, hits give low values
[4] = locus YNL153C, strain GIM3, hits give low values

Measured: normalized growth

CC(=O)c1ccc(S(=O)(=O)NC(=O)NC2CCCCC2)cc1
inactive: locus YAL040C, strain CLN3, hits give low values 1.06 | locus YER002W, strain NOP16, hits give low values 0.998 | [1] 0.99 | [2] 0.959 | locus YHR079C, strain IRE1, hits give low values 0.963 | locus YJL095W, strain BCK1, hits give low values 1.02 | locus YJR066W, strain TOR1, hits give low values 0.918 | locus YLR113W, strain HOG1, hits give low values 0.995 | [3] 0.987 | [4] 0.95 | locus YNL175C, strain NOP13, hits give low values 0.983 | locus YNL183C, strain NPR1, hits give low values 0.937 | locus YNL197C, strain WHI3, hits give low values 0.986 | locus YNL224C, strain SQS1, hits give low values 1.01 | locus YOR083W, strain WHI5 (second series), hits give low values 1 | locus YOR231W, strain MKK1, hits give low values 0.967 | locus YPL256C, strain CLN2, hits give low values 0.965

CCOC(=O)/C(C#N)=C/N=C(N/N=C\c1c(Cl)cccc1Cl)SC
inactive: locus YAL013W, strain DEP1, hits give low values 0.98 | locus YBR229C, strain ROT2, hits give low values 1.02 | locus YCL061C, strain MRC1, hits give low values 1.06 | locus YDL101C, strain DUN1, hits give low values 1.04 | locus YDR150W, strain NUM1, hits give low values 1.03 | [1] 0.996 | locus YHR087W, strain rtc3, hits give low values 1.01 | locus YJL187C, strain SWE1, hits give low values 0.998 | locus YJR043C, strain POL32, hits give low values 1.04 | locus YJR075W, strain HOC1, hits give low values 1.02 | locus YLR058C, strain SHM2 (second series), hits give low values 0.989 | locus YLR085C, strain ARP6, hits give low values 0.845 | locus YML094W, strain GIM5, hits give low values 0.901 | locus YMR219W, strain ESC1, hits give low values 1.01 | [3] 1.01 | locus YMR307W, strain GAS1, hits give low values 0.799 | [4] 1.03 | locus YNL322C, strain KRE1, hits give low values 0.968 | locus YPL055C, strain LGE1, hits give low values 0.956 | locus YPR135W, strain CTF4, hits give low values 0.795
active: locus YEL061C, strain CIN8, hits give low values 0.8 | [2] 0.687 | locus YKL190W, strain CNB1, hits give low values 0.926 | locus YLR039C, strain RIC1, hits give low values 0.771 | locus YLR262C, strain YPT6, hits give low values 0.796 | locus YNL298W, strain CLA4 (second series), hits give low values 0.795 | locus YNR030W, strain Alg12, hits give low values 0.863 | locus YPL241C, strain CIN2, hits give low values 0.764

From PubChem BioAssay AID1159580 (chemical genetic matrix, 2015)
